Our source for the binding signal values is paper PMC9911399, “Two distinct binding modes provide the RNA-binding protein RbFox with extraordinary sequence specificity”.

B1: CGGAUGC (DNA:RNA)
RNA: GGGAGACCGGAAUUCAGAUUGUCCCGGAUGCUUAAAUCCCGUCGUAGCCACCA
DNA 1: CAATCTGAATTCCGGTCTCCC
DNA 2: TGGTGGCTACGACGGGATT
B2: UGAAUUG (DNA:RNA)
RNA: B1 RNA with C25U, G27A, G30U, C31G
DNA 1: CAATCTGAATTCCGGTCTCCC
DNA 2: TGGTGGCTACGACGGGATT
B3: GUCCGGC (DNA:RNA)
RNA: B1 RNA with C25G, G26U, G27C, A28C, U29G
DNA 1: CAATCTGAATTCCGGTCTCCC
DNA 2: TGGTGGCTACGACGGGATT
B4: CGGCUUG (DNA:RNA)
RNA: B1 RNA with A28C, G30U, C31G
DNA 1: CAATCTGAATTCCGGTCTCCC
DNA 2: TGGTGGCTACGACGGGATT
B5: GGGAUGC (DNA:RNA)
RNA: B1 RNA with C25G
DNA 1: CAATCTGAATTCCGGTCTCCC
DNA 2: TGGTGGCTACGACGGGATT
B6: UAAAUGC (DNA:RNA)
RNA: B1 RNA with C25U, G26A, G27A
DNA 1: CAATCTGAATTCCGGTCTCCC
DNA 2: TGGTGGCTACGACGGGATT
B7: CCCCGGC (DNA:RNA)
RNA: B1 RNA with G26C, G27C, A28C, U29G
DNA 1: CAATCTGAATTCCGGTCTCCC
DNA 2: TGGTGGCTACGACGGGATT
B8: CACCGGC (DNA:RNA)
RNA: B1 RNA with G26A, G27C, A28C, U29G
DNA 1: CAATCTGAATTCCGGTCTCCC
DNA 2: TGGTGGCTACGACGGGATT
B9: GGAUGCU (DNA:RNA)
RNA: B1 RNA with C25G, G27A, A28U, U29G, G30C, C31U
DNA 1: CAATCTGAATTCCGGTCTCCC
DNA 2: TGGTGGCTACGACGGGATT
B10: UGAAUGC (DNA:RNA)
RNA: B1 RNA with C25U, G27A
DNA 1: CAATCTGAATTCCGGTCTCCC
DNA 2: TGGTGGCTACGACGGGATT
B11: GUCUUGC (DNA:RNA)
RNA: B1 RNA with C25G, G26U, G27C, A28U
DNA 1: CAATCTGAATTCCGGTCTCCC
DNA 2: TGGTGGCTACGACGGGATT
B12: GGCUUGC (DNA:RNA)
RNA: B1 RNA with C25G, G27C, A28U
DNA 1: CAATCTGAATTCCGGTCTCCC
DNA 2: TGGTGGCTACGACGGGATT
B13: GACCAGC (DNA:RNA)
RNA: B1 RNA with C25G, G26A, G27C, A28C, U29A
DNA 1: CAATCTGAATTCCGGTCTCCC
DNA 2: TGGTGGCTACGACGGGATT
B14: GGGGUCA (DNA:RNA)
RNA: B1 RNA with C25G, A28G, G30C, C31A
DNA 1: CAATCTGAATTCCGGTCTCCC
DNA 2: TGGTGGCTACGACGGGATT
B15: AGGUCAC (DNA:RNA)
RNA: B1 RNA with C25A, A28U, U29C, G30A
DNA 1: CAATCTGAATTCCGGTCTCCC
DNA 2: TGGTGGCTACGACGGGATT
B16: CCUAGCG (DNA:RNA)
RNA: B1 RNA with G26C, G27U, U29G, G30C, C31G
DNA 1: CAATCTGAATTCCGGTCTCCC
DNA 2: TGGTGGCTACGACGGGATT
B17: GAAUCAG (DNA:RNA)
RNA: GGGAGACCGGAAUUCAGAUUGUCCGAAUCAGUUAAAUCCCGUCGUAGCCACCA
DNA 1: CAATCTGAATTCCGGTCTCCC
DNA 2: TGGTGGCTACGACGGGATT
B18: UUGAAGG (DNA:RNA)
RNA: B1 RNA with C25U, G26U, U29A, C31G
DNA 1: CAATCTGAATTCCGGTCTCCC
DNA 2: TGGTGGCTACGACGGGATT
B19: CUUACUA (DNA:RNA)
RNA: B1 RNA with G26U, G27U, U29C, G30U, C31A
DNA 1: CAATCTGAATTCCGGTCTCCC
DNA 2: TGGTGGCTACGACGGGATT
B20: UCUCGCU (DNA:RNA)
RNA: GGGAGACCGGAAUUCAGAUUGUCCUCUCGCUUUAAAUCCCGUCGUAGCCACCA
DNA 1: CAATCTGAATTCCGGTCTCCC
DNA 2: TGGTGGCTACGACGGGATT
B21: GGGGAUU (DNA:RNA)
RNA: B1 RNA with C25G, A28G, U29A, G30U, C31U
DNA 1: CAATCTGAATTCCGGTCTCCC
DNA 2: TGGTGGCTACGACGGGATT
B22: GCGGAUU (DNA:RNA)
RNA: B20 RNA with U25G, U27G, C28G, G29A, C30U
DNA 1: CAATCTGAATTCCGGTCTCCC
DNA 2: TGGTGGCTACGACGGGATT
B23: GCGGCGG (DNA:RNA)
RNA: B17 RNA with A26C, A27G, U28G, A30G
DNA 1: CAATCTGAATTCCGGTCTCCC
DNA 2: TGGTGGCTACGACGGGATT
B24: GCGGUUG (DNA:RNA)
RNA: B1 RNA with C25G, G26C, A28G, G30U, C31G
DNA 1: CAATCTGAATTCCGGTCTCCC
DNA 2: TGGTGGCTACGACGGGATT
B25: GGGGGAU (DNA:RNA)
RNA: B1 RNA with C25G, A28G, U29G, G30A, C31U
DNA 1: CAATCTGAATTCCGGTCTCCC
DNA 2: TGGTGGCTACGACGGGATT
B26: GCGGGAU (DNA:RNA)
RNA: B20 RNA with U25G, U27G, C28G, C30A
DNA 1: CAATCTGAATTCCGGTCTCCC
DNA 2: TGGTGGCTACGACGGGATT
B27: GGGAAUU (DNA:RNA)
RNA: B1 RNA with C25G, U29A, G30U, C31U
DNA 1: CAATCTGAATTCCGGTCTCCC
DNA 2: TGGTGGCTACGACGGGATT
B28: GGAGAUU (DNA:RNA)
RNA: B17 RNA with A26G, U28G, C29A, A30U, G31U
DNA 1: CAATCTGAATTCCGGTCTCCC
DNA 2: TGGTGGCTACGACGGGATT
B29: GCGGUUC (DNA:RNA)
RNA: B1 RNA with C25G, G26C, A28G, G30U
DNA 1: CAATCTGAATTCCGGTCTCCC
DNA 2: TGGTGGCTACGACGGGATT
B30: CGGGGAU (DNA:RNA)
RNA: B1 RNA with A28G, U29G, G30A, C31U
DNA 1: CAATCTGAATTCCGGTCTCCC
DNA 2: TGGTGGCTACGACGGGATT
B31: GGGAGAU (DNA:RNA)
RNA: B1 RNA with C25G, U29G, G30A, C31U
DNA 1: CAATCTGAATTCCGGTCTCCC
DNA 2: TGGTGGCTACGACGGGATT
B32: CGCGGAU (DNA:RNA)
RNA: B1 RNA with G27C, A28G, U29G, G30A, C31U
DNA 1: CAATCTGAATTCCGGTCTCCC
DNA 2: TGGTGGCTACGACGGGATT

Positions count from the first letter of the chain named. In all, about 16,000 sequences were measured (“ka relative to ugcaugu”: median about 0.0091, highest 2% from about 0.032 on). Only a selection was taken, and the highest values are over-represented in it overall.

In the test the target is T1, RBFOX1 RRM (Homo sapiens, UniProt Q9NWB1 109-208).
T1 sequence: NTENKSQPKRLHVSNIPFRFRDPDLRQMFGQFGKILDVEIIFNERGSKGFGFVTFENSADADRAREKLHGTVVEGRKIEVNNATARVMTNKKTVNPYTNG
Kind of test: EMSA; HiTS-Eq, 1 nM pool, 10 min; buffer printed only for the single-RNA assays: 10 mM Tris pH 7.5, 150 mM NaCl, 3.4 mM EDTA, 0.001% NP-40, 30 C. The settings on record: tags: His6 N-terminal (pET28a); label: 5' 32P. The method in brief: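 These values rest on relative association constants, computed from read-count changes of each RNA species versus the control reaction and normalised to the cognate motif. Reads came from free RNA recovered by 8% native PAGE after purified RbFox RRM (wild type or mutant) at increasing concentrations was equilibrated for 10 min in 50 µL with 1 nM of a 5′-radiolabelled pool with 7 randomized nucleotides and DNA-annealed flanks.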
(In general: A gel shift assay detects complexes by their altered migration in electrophoresis.)
As for B1, the binding signal was 0.0275 KA relative to UGCAUGU. The result for B2 reads 0.0261 KA relative to UGCAUGU. The result for B3 reads 0.00575 KA relative to UGCAUGU. For B4, the binding signal was 0.0325 KA relative to UGCAUGU.

With B5, the binding signal was 0.0515 KA relative to UGCAUGU. The result for B6 reads 0.00992 KA relative to UGCAUGU; that for B7, 0.00228 KA relative to UGCAUGU; that for B8, 0.00645 KA relative to UGCAUGU. For B9, the binding signal was 0.0261 KA relative to UGCAUGU. The value for B10 was 0.0399 KA relative to UGCAUGU; that for B11 was 0.0291 KA relative to UGCAUGU; that for B12 was 0.0328 KA relative to UGCAUGU.

With B13, the binding signal was 0.00826 KA relative to UGCAUGU. The result for B14 reads 0.0251 KA relative to UGCAUGU; that for B15, 0.0109 KA relative to UGCAUGU. With B16, the binding signal was 0.00608 KA relative to UGCAUGU. As to B17, the binding signal was 0.00941 KA relative to UGCAUGU. On to B18, for which the binding signal was 0.0111 KA relative to UGCAUGU. In the case of B19, the binding signal was 0.00319 KA relative to UGCAUGU. The value for B20 was 0.0104 KA relative to UGCAUGU. The value for B21 was 0.038 KA relative to UGCAUGU; that for B22 was 0.0163 KA relative to UGCAUGU; that for B23 was 0.0288 KA relative to UGCAUGU. As to B24, the binding signal is 0.0329 KA relative to UGCAUGU.

For the molecule B25, the binding signal is 0.0252 KA relative to UGCAUGU.

Turning to B26, the binding signal was 0.0486 KA relative to UGCAUGU.

Regarding B27, the binding signal is 0.0335 KA relative to UGCAUGU. The result for B28 reads 0.0219 KA relative to UGCAUGU; that for B29, 0.0202 KA relative to UGCAUGU; that for B30, 0.0184 KA relative to UGCAUGU. For B31, the binding signal was 0.0316 KA relative to UGCAUGU. The result for B32 reads 0.0187 KA relative to UGCAUGU.
